Test results published in PubChem BioAssay (NCATS).
Results filed as inconclusive are left out. Calls of active or inactive are those of the source. The call rests on the fitted dose curve; tested in HEK293 reporter line.

Assays:
[1] = qHTS for Inhibitors of the Functional Ribonucleoprotein Complex (vRNP) of Lassa (LASV) Arenavirus: LASV Primary Screen - GLuc reporter signal (AID 1347082); further: nearly all actives have a fitted effect of over 60% in size
[2] = qHTS for Inhibitors of the Functional Ribonucleoprotein Complex (vRNP) of Lassa (LASV) Arenavirus: Viability assay - alamar blue signal for LASV Primary Screen (AID 1347083); further: nearly all actives have a fitted effect of over 80% in size
[3] = qHTS for Inhibitors of the Functional Ribonucleoprotein Complex (vRNP) of Lymphocytic Choriomeningitis Arenaviruses (LCMV): Viability assay - alamar blue signal for LCMV Primary Screen (AID 1347085); further: nearly all actives have a fitted effect of over 80% in size

Measured: Potency
Further: series mostly up to about 57 µM.

CCCOc1ccc(C(=O)OCCN(CC)CC)cc1N
inactive: [1] | [2] | [3]

CN1C(=O)CC(c2ccccc2)C1=O (centres undefined)
inactive: [1] | [2] | [3]

CC(=O)c1ccc2c(c1)N(CCCN1CCC(CCO)CC1)c1ccccc1S2
inactive: [1] | [2] | [3]

CCOC(=O)[C@H](CCc1ccccc1)N[C@@H](C)C(=O)N1C(=O)N(C)C[C@H]1C(=O)O
inactive: [1] | [2] | [3]

C[C@@H](O)[C@H]1C(=O)N2C(C(=O)O)=C([C@H]3CCCO3)S[C@H]12
inactive: [1] | [2] | [3]

CCC(=O)Nc1ccc(O)cc1
inactive: [1] | [2] | [3]

Nc1ccncc1N
inactive: [1] | [2] | [3]

CCn1cc(C(=O)O)c(=O)c2cc(F)c(N3CCNCC3)nc21
inactive: [1] | [2] | [3]

COC(=O)C1=C(C)NC(COC(N)=O)=C(C(=O)OC(C)C)C1c1cccc(Cl)c1Cl (centres undefined)
inactive: [1] | [2] | [3]

Clc1ccc(C(Cn2ccnc2)OCc2ccc(Sc3ccccc3)cc2)c(Cl)c1 (centres undefined)
inactive: [1] | [2] | [3]

C[C@]12CC[C@H]3[C@@H](CCC4=CC(=O)CC[C@@]43C)[C@@H]1CC[C@@H]2C(=O)CO
inactive: [1] | [2] | [3]

CC(=O)N[C@H]1[C@H]([C@H](O)[C@H](O)CO)OC(C(=O)O)=C[C@@H]1N=C(N)N
inactive: [1] | [2] | [3]

C[C@]12CCC(=O)C=C1[C@@H]1C[C@@H]1[C@H]1[C@@H]3[C@@H]4C[C@@H]4[C@@]4(CCC(=O)O4)[C@@]3(C)CC[C@@H]12
inactive: [1] | [2] | [3]

O=C1c2ccccc2S(=O)(=O)N1CCCCN1CCN(c2ncccn2)CC1
inactive: [1] | [2] | [3]

CC1CC(OC(=O)C(O)c2ccccc2)CC(C)(C)N1C (centres undefined)
inactive: [1] | [2] | [3]

CN(C(=O)c1c(O)c2ccccc2n(C)c1=O)c1ccccc1
inactive: [1] | [2] | [3]

CC(COc1ccccc1)NC(C)C(O)c1ccc(O)cc1 (centres undefined)
inactive: [1] | [2] | [3]

O=C1c2cccc(O)c2C(=O)c2c(O)cccc21
inactive: [1] | [2] | [3]

COc1cc(NS(=O)(=O)c2ccc(N)cc2)ncn1
inactive: [1] | [2] | [3]

C[N+]1(CC2COC(c3ccccc3)(c3ccccc3)O2)CCCCC1 (centres undefined)
inactive: [1] | [2] | [3]

O=C(O)c1cn(-c2ccc(F)cc2)c2cc(N3CCNCC3)c(F)cc2c1=O
inactive: [1] | [2] | [3]

CCN(CC)CCN
inactive: [1] | [2] | [3]

CCCCCC(=O)O[C@]1(C(C)=O)CC[C@H]2[C@@H]3CCC4=CC(=O)CC[C@]4(C)[C@H]3CC[C@@]21C
inactive: [1] | [2] | [3]

O=S(=O)(c1cccc2cnccc12)N1CCCNCC1
inactive: [1] | [2] | [3]

O=C1c2ccccc2C(=O)C1c1ccc(Br)cc1
inactive: [1] | [2] | [3]

CNC(=O)c1c(I)c(NC(=O)CCCCC(=O)Nc2c(I)c(C(=O)O)c(I)c(C(=O)NC)c2I)c(I)c(C(=O)O)c1I
inactive: [1] | [2] | [3]

C#CCN(C)Cc1ccccc1
inactive: [1] | [2] | [3]

Nc1nc(=O)n([C@@H]2O[C@H](CO)[C@@H](O)[C@@H]2F)cc1I
inactive: [1] | [2] | [3]

CN(C(=O)CCCOc1ccc2[nH]c(=O)ccc2c1)C1CCCCC1
inactive: [1] | [2] | [3]

C[C@@H](CN(C)C)CN1c2ccccc2Sc2ccccc21
inactive: [1] | [2] | [3]

CCN1C(=O)c2ccccc2C1Nc1ccc(OCCN2CCCCC2)cc1 (centres undefined)
inactive: [1] | [2] | [3]

CCCn1cnc2c1c(=O)n(CCCCC(C)=O)c(=O)n2C
inactive: [1] | [2] | [3]

O=C(Nc1ccc([N+](=O)[O-])cc1)Nc1ccc([N+](=O)[O-])cc1
inactive: [1] | [2] | [3]

CC(=O)CCC(=O)O
inactive: [1] | [2] | [3]

CC(C)(C)c1ccc(C(O)CCCN2CCC(C(O)(c3ccccc3)c3ccccc3)CC2)cc1 (centres undefined)
inactive: [1] | [2] | [3]

COc1cc(OC)cc(OC)c1
inactive: [1] | [2] | [3]

COc1ccc(CN(CCN(C)C)c2ncccn2)cc1
inactive: [1] | [2] | [3]

CCN(CC)C(=O)N1CCN(C)CC1
inactive: [1] | [2] | [3]

NCc1ccccc1Sc1ccccc1CO
inactive: [1] | [2] | [3]

CC(C)NC(=O)c1ccc(C=O)cc1
inactive: [1] | [2] | [3]

C[C@]12CC[C@@H]3c4ccc(O)cc4CC[C@H]3[C@@H]1CCC2=O
inactive: [1] | [2] | [3]

Cc1ccc(O)cc1
inactive: [1] | [2] | [3]

Clc1ccccc1-c1nc(-c2ccncc2)no1
inactive: [1] | [2] | [3]
